Screening data: PubChem BioAssay, National Center for Advancing Translational Sciences (NCATS)
Sm TGR block: inhibitors of Schistosoma mansoni thioredoxin glutathione reductase; purified TGR, DTNB reduction, TNB absorbance 405 nm; Potency, µM (doses to about 114 µM), most hits filed as inhibitors; actives 3% (n = 360,000); also: nearly all actives have a fitted effect of over 60% in size
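Kinetic colorimetric format: TGR-catalysed, NADPH-driven DTNB reduction monitored via TNB absorbance. Enzyme dispensed at 20 nM; compound exposure 15 min at room temperature before reaction start.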
FMDV antiviral: antivirals against foot and mouth disease virus. FMDV antiviral cell-based qHTS. Potency, µM (highest dose often 57.9 µM), hits mostly inhibitors. actives 1.2% (n = 410,000). AID 1159524; calls by dose curve; tested in HEK293T cells; also: read-out not given here; nearly all actives have a fitted effect of over 45% in size
RE007 growth inh: less growth of the S. pombe RE007 Vpr strain | AID 651644 | S. pombe RE007 Vpr strain, BacTiter-Glo ATP luminescence, 24 h | Potency, µM (top dose mostly 92.2 µM), hits mostly inhibitors | actives 0.21% (n = 360,000); active = well fitted falling curve with a large enough effect; inconclusive = small, poorly fitted or top-dose-only effect; inactive = no such curve, though single readings can be large or run the other way; also: nearly all actives have a fitted effect of over 50% in size
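Fission yeast strain RE007, carrying one chromosomally integrated HIV-1 vpr copy, was seeded at OD 0.01 in PMG+AL medium with 23 nL pinned compound. After 24 h at 30 °C and 99% humidity, viability was read by BacTiter-Glo luminescence.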
HCV inhibitor: HCV inhibition | Huh7.5.1 HCVcc-Cre infection, luciferase reporter, 44 h | Potency, µM (series often up to 41.8 µM), usual class: inhibitors | actives 3.4% (n = 340,000)
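Infectious HCV cell culture screen: compound-treated cells (1,000/well, pre-plated 4 h) are infected with HCVcc-Cre at roughly 0.5 moi and grown 44 h. Infection is quantified by luciferase signal after 15 min substrate incubation at room temperature.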
LASV entry inh: Lassa virus entry inhibition; Potency, µM (highest dose often 37.9 µM), actives largely listed as inhibitors; AID 540256; Lassa virus pseudotype entry inhibition, cell reporter; actives 1.2% (n = 300,000); calls by dose curve; tested in HEK293 cells; also: nearly all actives have a fitted effect of over 50% in size
Marburg entry inh: blocks Marburg virus binding to or entry into cells. Marburg virus pseudotyped entry inhibition, cell reporter. Potency, µM (doses to about 37.8 µM), actives largely listed as inhibitors. actives 1.8% (n = 300,000). AID 540276; calls by dose curve; tested in HEK293 cells
Each line names hits and unclear results; the compound was inactive in the other large screens. In the library only some 7.2% were active in any assay of this set; here they are far more common. Unless noted, calls follow the shape of the dose curve; as a rule, active = well fitted curve in the direction sought with a large enough effect; inconclusive = small, poorly fitted or top-dose-only effect, or another doubt; inactive = no such curve, though single readings can be large; an effect the other way counts as inactive or inconclusive.

O=C(CCN1CCCCCC1)c1ccccc1	none
CC1(C)CC[C@]2(C)CC[C@@]3(C)C(=CCC4[C@@]5(C)CCC(O)C(C)(C)C5CC[C@@]43C)C2C1 (some centres not stated)	none (no result: Sm TGR block, RE007 growth inh, HCV inhibitor, LASV entry inh, Marburg entry inh)
COc1cc(C(C(=O)NCC2CCCO2)N(C(=O)Cn2nnc3ccccc32)c2ccc(OC)c(OC)c2)ccc1O (configuration not stated)	Sm TGR block 45µM
CC(C)(C)c1cc(CCC(=O)NNC(=S)NC(=O)c2ccccc2)cc(C(C)(C)C)c1O	HCV inhibitor 2.8µM, LASV entry inh inconclusive, Marburg entry inh inconclusive
COc1cccc(-c2noc(COc3ccccc3Cl)n2)c1	LASV entry inh inconclusive (no result: RE007 growth inh, HCV inhibitor)
CC1(C)CC(C(CCN(Cc2ccccc2)C(=O)c2ccco2)c2ccc(F)cc2)CCO1 (configuration not stated)	FMDV antiviral 14µM, HCV inhibitor inconclusive, LASV entry inh inconclusive, Marburg entry inh inconclusive (no result: RE007 growth inh)
COc1ccc(Nc2nc(-c3cccs3)nc3ccccc23)cc1	FMDV antiviral inconclusive, HCV inhibitor 4.5µM, Marburg entry inh inconclusive
Cc1cc(NC(=O)CCCn2c(C)c3cnn(-c4ccccc4)c(=O)c3c2C)ccc1Br	none (no result: RE007 growth inh, HCV inhibitor)
CC(=O)c1ccc(NC(=O)Nc2ccc(NS(=O)(=O)c3ccc(C)cc3)cc2)cc1	HCV inhibitor 11.2µM
COc1ccc(CNC(=O)c2c(C)oc3c2C(=O)c2ccccc2C3=O)cc1	FMDV antiviral inconclusive
COc1cc(-c2nc3ccccn3c2NCc2ccccc2)ccc1SC1CCCCC1	FMDV antiviral 22µM, HCV inhibitor inconclusive (no result: LASV entry inh, Marburg entry inh)
COc1ccccc1NC(=O)c1oc2ccccc2c1NC(=O)c1ccccc1C(F)(F)F	LASV entry inh inconclusive, Marburg entry inh inconclusive (no result: RE007 growth inh, HCV inhibitor)
N#C/C(=C\c1ccc(OCc2ccc(C(=O)O)cc2)cc1)C(=O)N1CCOCC1	FMDV antiviral inconclusive, LASV entry inh 1.8µM, Marburg entry inh 0.92µM
COc1ccc(-c2oc3c(OC)c(OC)c(OC)c(O)c3c(=O)c2OC)cc1OC	HCV inhibitor 10µM (no result: LASV entry inh, Marburg entry inh)
CCOc1ccc(N=Cc2c(O)n(CCc3ccc(OC)c(OC)c3)c(=O)[nH]c2=O)cc1	FMDV antiviral 7.9µM, HCV inhibitor inconclusive, Marburg entry inh inconclusive
COc1cc(Cl)c(C)cc1NC(=O)CCc1c(C)nc2c3cccnc3nn2c1C	none (no result: RE007 growth inh, HCV inhibitor)
COc1ccccc1OCC(=O)Nc1nnc(-c2ccco2)s1	Sm TGR block 32µM, RE007 growth inh inconclusive, Marburg entry inh inconclusive
N#C/C(=N\Nc1cccc([N+](=O)[O-])c1)C(=O)c1ccc(Br)cc1	FMDV antiviral inconclusive, HCV inhibitor 10µM, Marburg entry inh inconclusive (no result: LASV entry inh)
CCc1cc2c(NCc3ccccc3)nc(C)nc2s1	FMDV antiviral inconclusive, RE007 growth inh inconclusive, HCV inhibitor 7.9µM (no result: LASV entry inh, Marburg entry inh)
CC(=O)c1cccc(-c2ccnc3c2CC(C(=O)NCc2cccs2)O3)c1 (configuration not stated)	none (no result: Sm TGR block, HCV inhibitor, LASV entry inh, Marburg entry inh)
CC(C)c1cc(Br)ccc1OCCCN1C(=O)NC(C)(C)C1=O	FMDV antiviral inconclusive, HCV inhibitor 13µM, LASV entry inh inconclusive
CCCCCNC(=O)c1nc(-c2c(F)cccc2F)oc1-c1ccccc1	none (no result: Sm TGR block, HCV inhibitor, LASV entry inh, Marburg entry inh)
Cc1ccc(NC(=O)COc2cccc(-n3cnnn3)c2)cc1S(=O)(=O)N1CCOCC1	HCV inhibitor 11µM (no result: LASV entry inh, Marburg entry inh)
CN(C)CCCNC(=S)Nc1ccc(-c2ccccc2)cc1	HCV inhibitor 11µM (no result: LASV entry inh, Marburg entry inh)
Cc1cc(C)cc(NC(=O)CSc2nc(=O)[nH]c3c2CCC3)c1	none (no result: RE007 growth inh, HCV inhibitor, Marburg entry inh)
Cc1ccc(C(=O)Nc2cccc3[nH]c(C(F)(F)F)nc23)cc1	HCV inhibitor inconclusive, LASV entry inh inconclusive, Marburg entry inh inconclusive
CC1(C)C=Cc2cc3ccc(=O)oc3cc2O1	none (no result: LASV entry inh, Marburg entry inh)
CN(Cc1cccnc1)C(=O)CC1C(=O)NCCN1CC(c1ccccc1)c1ccccc1 (configuration not stated)	Sm TGR block inconclusive (no result: LASV entry inh, Marburg entry inh)
CC(=O)N/C(=N\c1nc(C)cc(C)n1)Nc1ccc(NC(C)=O)cc1	none (no result: Sm TGR block, FMDV antiviral, RE007 growth inh, HCV inhibitor, LASV entry inh)
Fc1ccc(CNCCc2ccc3c(c2)OCO3)cc1	none (no result: LASV entry inh, Marburg entry inh)
CN1CCC(OC(c2ccccc2)c2ccc(Cl)cc2)C1 (configuration not stated)	HCV inhibitor inconclusive, LASV entry inh inconclusive, Marburg entry inh 7.1µM (no result: Sm TGR block)
COCCN1C(=O)CC[C@@]23C1=NC(C(=O)OC)=C(C(=O)OC)[C@@H]2N(CC=C(C)C)c1ccccc13	none (no result: Sm TGR block, FMDV antiviral, RE007 growth inh, HCV inhibitor, LASV entry inh)
Nc1c(C(=O)c2ccccc2)sc(Nc2ccc(Cl)c(Cl)c2)c1C(=O)Nc1ccccc1	LASV entry inh inconclusive (no result: RE007 growth inh, HCV inhibitor, Marburg entry inh)
NC(=NC1CCCCC1)c1ccc(Cl)cc1	FMDV antiviral 1.41µM, Marburg entry inh inconclusive (no result: Sm TGR block)
CCN(CC)C(=O)CSc1ncnc2sc(-c3ccccc3)cc12	HCV inhibitor 12.6µM, Marburg entry inh inconclusive
COc1ccccc1N1CCN(CC2CN3C(=O)N(C)c4ccccc4C3=N2)CC1 (configuration not stated)	none (no result: Sm TGR block, RE007 growth inh, HCV inhibitor, LASV entry inh, Marburg entry inh)
O=C1C(SCCO)=C(SCCO)C(=O)c2ccccc21	Sm TGR block 0.5µM, FMDV antiviral 10µM, HCV inhibitor 10µM, LASV entry inh 2.6µM, Marburg entry inh 4µM
CCOc1ccc(C2=NC(c3cccs3)=Nc3ccc(CC)cc3N2)cc1OCC	Marburg entry inh inconclusive (no result: RE007 growth inh, HCV inhibitor)
CN(Cc1ccon1)C(=O)CC1C(=O)NCCN1Cc1ccc(F)c(F)c1 (configuration not stated)	Sm TGR block inconclusive, Marburg entry inh inconclusive
CC(=O)OCC1=C(C(=O)O)N2C(=O)C(NC(=O)c3ccc(COc4c(C)cccc4Cl)o3)C2SC1 (configuration not stated)	Sm TGR block 20µM
CCOC(=O)c1c(C)n(-c2ccccc2)c2ccc(OC(=O)c3ccccc3NC(=O)C(C)(C)C)cc12	FMDV antiviral inconclusive (no result: RE007 growth inh, HCV inhibitor, Marburg entry inh)
Cc1nn2cc(-c3cccc(Cl)c3)cnc2c1Cl	LASV entry inh inconclusive, Marburg entry inh 4.5µM
COc1cccc(CN2CCCN(S(=O)(=O)c3ccc(Br)cc3)CC2)c1	Sm TGR block 40µM, HCV inhibitor inconclusive, LASV entry inh inconclusive, Marburg entry inh inconclusive
CCCCNc1c(-c2ccc(OC)c(SC3CCCCC3)c2)nc2cnccn12	HCV inhibitor inconclusive (no result: LASV entry inh, Marburg entry inh)
CC(=O)c1c(C)[nH]c(C(=O)OCC(=O)NCc2ccc(Cl)cc2)c1C	FMDV antiviral inconclusive, HCV inhibitor 11µM (no result: LASV entry inh, Marburg entry inh)
CCOc1ccc(S(=O)(=O)Nc2cccc(-c3ccc(N4CCCC4)nn3)c2)cc1	none (no result: RE007 growth inh, HCV inhibitor, Marburg entry inh)
COc1ccccc1C(c1c(N)n(C)c(=O)n(C)c1=O)C(C)[N+](=O)[O-] (configuration not stated)	RE007 growth inh inconclusive
NNc1ccc2nncn2n1	Sm TGR block 35µM (no result: LASV entry inh, Marburg entry inh)
O=C(/C=C/c1ccc(Br)cc1)NCc1cccs1	LASV entry inh 2.6µM
